What all share (test): DAPPL (digital affinity profiling via proximity ligation, sequencing); 10 mM Tris-HCl pH 7.5, 50 mM NaCl, 1 mM DTT, 4% glycerol, room temperature, 30 min; GST-TFs on glutathione beads, 16-mer random dsDNA library, 0.1% formaldehyde crosslink after washing; high values mean tight binding
Common to all, as to details: protein: recombinant; tags: N-terminal GST; dsDNA, one strand shown

One assay concerns the target T1, FLI1 (Homo sapiens, UniProt Q01543 1-452).
T1 sequence: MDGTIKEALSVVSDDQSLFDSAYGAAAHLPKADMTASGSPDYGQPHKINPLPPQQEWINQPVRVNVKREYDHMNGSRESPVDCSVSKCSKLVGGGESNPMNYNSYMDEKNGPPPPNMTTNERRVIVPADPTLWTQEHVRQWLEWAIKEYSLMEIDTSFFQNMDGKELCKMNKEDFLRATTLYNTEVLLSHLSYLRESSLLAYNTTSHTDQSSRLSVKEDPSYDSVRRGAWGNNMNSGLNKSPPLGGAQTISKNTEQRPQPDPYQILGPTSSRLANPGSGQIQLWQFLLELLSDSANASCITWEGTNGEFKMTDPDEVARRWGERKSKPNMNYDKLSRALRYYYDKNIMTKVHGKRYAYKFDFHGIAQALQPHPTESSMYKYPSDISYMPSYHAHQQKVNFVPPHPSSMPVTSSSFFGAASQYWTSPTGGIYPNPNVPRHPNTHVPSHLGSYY
In a few lines: (§1)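 Pools were built from human transcription factors expressed in yeast as GST fusions, captured on glutathione beads and DNA-barcoded, along with a tag-only sample. Incubation with 200 nmole of a 16-mer random double-stranded DNA library lasted 30 min at room temperature in Tris/NaCl/DTT/glycerol buffer, and was followed by washing, 0.1% formaldehyde crosslinking, proximity ligation, PCR amplification and Illumina NextSeq500 sequencing. Binding signal is the quotient of each hexamer's read frequency for a factor and its frequency for the tag-only sample.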

The target of another assay is T2, ELK1 (Homo sapiens, UniProt P19419 1-428).
T2 sequence: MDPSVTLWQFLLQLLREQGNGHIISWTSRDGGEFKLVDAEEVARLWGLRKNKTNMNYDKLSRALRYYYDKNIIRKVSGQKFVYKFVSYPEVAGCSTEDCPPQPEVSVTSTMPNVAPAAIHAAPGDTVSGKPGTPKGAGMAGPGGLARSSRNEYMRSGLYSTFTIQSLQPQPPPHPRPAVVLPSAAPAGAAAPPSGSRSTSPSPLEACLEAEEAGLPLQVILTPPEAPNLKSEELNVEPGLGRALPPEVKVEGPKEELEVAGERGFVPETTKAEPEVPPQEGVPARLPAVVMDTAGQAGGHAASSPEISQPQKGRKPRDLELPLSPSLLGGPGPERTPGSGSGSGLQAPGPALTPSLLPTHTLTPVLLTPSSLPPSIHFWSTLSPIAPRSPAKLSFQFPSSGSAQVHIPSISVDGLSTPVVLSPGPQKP
Put shortly:
as §1

The target of another assay is ELF1 (Homo sapiens, UniProt P32519 1-619). In a few lines: as §1
ELF1, sequence (P32519 whole entry): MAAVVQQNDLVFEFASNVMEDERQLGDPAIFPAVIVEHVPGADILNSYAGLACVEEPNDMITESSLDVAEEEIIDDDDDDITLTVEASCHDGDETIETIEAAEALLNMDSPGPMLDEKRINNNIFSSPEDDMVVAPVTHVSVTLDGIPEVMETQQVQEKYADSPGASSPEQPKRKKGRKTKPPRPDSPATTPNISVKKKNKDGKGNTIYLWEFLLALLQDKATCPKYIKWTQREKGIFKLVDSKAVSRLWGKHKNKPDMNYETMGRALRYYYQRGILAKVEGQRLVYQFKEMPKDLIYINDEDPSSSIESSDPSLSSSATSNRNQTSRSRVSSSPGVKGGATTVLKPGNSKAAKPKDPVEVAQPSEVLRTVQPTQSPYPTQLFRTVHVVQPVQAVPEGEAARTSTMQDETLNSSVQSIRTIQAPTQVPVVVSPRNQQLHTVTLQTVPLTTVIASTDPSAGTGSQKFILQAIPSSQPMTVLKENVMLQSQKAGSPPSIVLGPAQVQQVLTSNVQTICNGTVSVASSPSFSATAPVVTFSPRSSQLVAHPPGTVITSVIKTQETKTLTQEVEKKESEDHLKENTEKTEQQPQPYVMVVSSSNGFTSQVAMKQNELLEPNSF
Another assay deals with T3, EHF (Homo sapiens, UniProt Q9NZC4 1-300).
T3 sequence: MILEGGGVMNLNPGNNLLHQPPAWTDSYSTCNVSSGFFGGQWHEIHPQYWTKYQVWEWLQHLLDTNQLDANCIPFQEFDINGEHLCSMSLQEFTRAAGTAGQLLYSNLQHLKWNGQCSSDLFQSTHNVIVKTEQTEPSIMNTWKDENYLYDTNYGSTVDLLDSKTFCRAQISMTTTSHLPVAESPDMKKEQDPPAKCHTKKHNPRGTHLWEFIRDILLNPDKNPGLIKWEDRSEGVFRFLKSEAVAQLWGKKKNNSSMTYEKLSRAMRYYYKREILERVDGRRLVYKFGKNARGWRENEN
Put shortly: as §1

The next assay concerns the target SPI1 (Homo sapiens, UniProt P17947 1-270). In a few lines: as §1
The next assay deals with SPIB (Homo sapiens, UniProt Q01892 1-262). In a few lines: as §1
SPIB, sequence (Q01892 whole entry): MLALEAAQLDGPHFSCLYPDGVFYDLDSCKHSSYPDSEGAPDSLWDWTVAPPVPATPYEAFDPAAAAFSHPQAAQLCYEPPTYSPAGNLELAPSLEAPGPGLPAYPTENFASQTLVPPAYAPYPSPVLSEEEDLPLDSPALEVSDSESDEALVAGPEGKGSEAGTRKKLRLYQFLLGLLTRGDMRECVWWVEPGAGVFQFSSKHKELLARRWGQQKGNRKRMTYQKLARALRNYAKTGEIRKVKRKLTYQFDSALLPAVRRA
For a further assay, the target named is ETV5 (Homo sapiens, UniProt P41161 1-510). Put shortly:
as §1

A further assay deals with T4, SPIC (Homo sapiens, UniProt Q8N5J4 1-248).
T4 sequence: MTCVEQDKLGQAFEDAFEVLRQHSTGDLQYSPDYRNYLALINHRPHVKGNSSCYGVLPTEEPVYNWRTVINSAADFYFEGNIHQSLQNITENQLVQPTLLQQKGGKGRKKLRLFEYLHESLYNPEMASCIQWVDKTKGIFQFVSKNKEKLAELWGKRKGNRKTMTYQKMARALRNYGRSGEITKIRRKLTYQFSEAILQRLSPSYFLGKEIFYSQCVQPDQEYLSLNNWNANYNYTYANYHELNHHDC
Put shortly:
as §1

The target of another assay is ETV1 (Homo sapiens, UniProt P50549 1-477). Put shortly:
as §1

The target of the next assay is T5, ELF5 (Homo sapiens, UniProt Q9UKW6-2 1-255).
T5 sequence: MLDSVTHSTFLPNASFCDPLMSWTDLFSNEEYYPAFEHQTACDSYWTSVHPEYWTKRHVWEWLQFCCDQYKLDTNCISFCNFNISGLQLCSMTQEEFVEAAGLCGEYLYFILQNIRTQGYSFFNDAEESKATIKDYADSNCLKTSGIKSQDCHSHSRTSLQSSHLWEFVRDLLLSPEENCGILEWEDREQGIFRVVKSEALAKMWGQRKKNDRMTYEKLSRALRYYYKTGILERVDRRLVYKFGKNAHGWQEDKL
Put shortly:
as §1

Another assay deals with ETV6 (Homo sapiens, UniProt P41212 1-452). Put shortly: as §1
ETV6, sequence (P41212 whole entry): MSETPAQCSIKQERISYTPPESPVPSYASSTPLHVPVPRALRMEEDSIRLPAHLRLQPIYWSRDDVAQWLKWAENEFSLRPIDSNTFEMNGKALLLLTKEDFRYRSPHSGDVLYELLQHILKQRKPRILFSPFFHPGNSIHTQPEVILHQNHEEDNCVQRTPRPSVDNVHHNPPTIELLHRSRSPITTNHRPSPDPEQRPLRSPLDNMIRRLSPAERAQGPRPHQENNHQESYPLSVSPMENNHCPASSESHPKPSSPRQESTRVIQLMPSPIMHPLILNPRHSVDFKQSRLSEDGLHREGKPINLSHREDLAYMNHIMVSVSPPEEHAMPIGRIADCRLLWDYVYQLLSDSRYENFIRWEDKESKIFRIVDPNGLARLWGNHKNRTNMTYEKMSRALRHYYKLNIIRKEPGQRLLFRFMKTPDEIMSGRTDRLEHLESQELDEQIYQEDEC

ETV1, sequence (P50549 whole entry): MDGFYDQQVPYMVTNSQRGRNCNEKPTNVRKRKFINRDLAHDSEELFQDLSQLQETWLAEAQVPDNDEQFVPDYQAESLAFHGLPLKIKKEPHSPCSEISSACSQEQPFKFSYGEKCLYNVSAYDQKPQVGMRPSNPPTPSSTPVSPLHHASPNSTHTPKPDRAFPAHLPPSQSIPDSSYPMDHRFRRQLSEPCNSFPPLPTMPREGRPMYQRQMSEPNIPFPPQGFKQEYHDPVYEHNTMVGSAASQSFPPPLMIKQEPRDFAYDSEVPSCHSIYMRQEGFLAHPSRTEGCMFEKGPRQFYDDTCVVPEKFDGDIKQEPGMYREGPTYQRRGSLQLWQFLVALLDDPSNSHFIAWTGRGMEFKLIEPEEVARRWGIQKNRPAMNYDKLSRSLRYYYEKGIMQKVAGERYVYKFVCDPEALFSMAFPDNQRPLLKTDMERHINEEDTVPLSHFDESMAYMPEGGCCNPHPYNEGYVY
ETV5, sequence (P41161 whole entry): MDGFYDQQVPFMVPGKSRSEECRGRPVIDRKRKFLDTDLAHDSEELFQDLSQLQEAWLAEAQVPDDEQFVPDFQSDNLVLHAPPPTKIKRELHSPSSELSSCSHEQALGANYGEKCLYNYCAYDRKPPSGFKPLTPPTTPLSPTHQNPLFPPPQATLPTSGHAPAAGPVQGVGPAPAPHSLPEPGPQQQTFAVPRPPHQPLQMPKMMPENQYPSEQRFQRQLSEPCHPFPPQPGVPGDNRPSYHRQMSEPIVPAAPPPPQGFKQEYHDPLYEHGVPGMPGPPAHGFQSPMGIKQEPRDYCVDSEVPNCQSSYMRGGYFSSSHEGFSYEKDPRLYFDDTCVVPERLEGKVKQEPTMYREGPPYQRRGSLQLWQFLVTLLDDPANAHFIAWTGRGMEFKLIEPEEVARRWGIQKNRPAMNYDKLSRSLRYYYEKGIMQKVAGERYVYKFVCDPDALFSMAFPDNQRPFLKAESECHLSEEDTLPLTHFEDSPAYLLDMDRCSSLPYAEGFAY

For ACGGTT, the binding signal was 1.07 fold enrichment (6-mer frequency, TF over GST control) with FLI1; 1.02 fold enrichment (6-mer frequency, TF over GST control) with ELK1; 1.03 fold enrichment (6-mer frequency, TF over GST control) in the assay with ELF1; 1.04 fold enrichment (6-mer frequency, TF over GST control) in the assay with EHF; 1.02 fold enrichment (6-mer frequency, TF over GST control) with SPI1; 1.02 fold enrichment (6-mer frequency, TF over GST control) with SPIB. The binding signal with ETV5 is 1 fold enrichment (6-mer frequency, TF over GST control); with SPIC it was 1.04 fold enrichment (6-mer frequency, TF over GST control); with ETV1, 1.08 fold enrichment (6-mer frequency, TF over GST control); with ELF5, 1.05 fold enrichment (6-mer frequency, TF over GST control); in the assay with ETV6, 1.01 fold enrichment (6-mer frequency, TF over GST control).

Values taken from PMC7862700, “An all-to-all approach to the identification of sequence-specific readers for epigenetic DNA modifications on cytosine”.
